This note sets out measurements from PubChem BioAssay (NCI).

Each structure is given as a SMILES string. Where “and” joins values, the source holds several entries; their conditions need not be identical. Equal entries are not always repeated. The panel holds about 79,000 compounds, 15% with a hit somewhere; the sample as a whole holds those more often. More than one record can exist for a structure, and the calls need not agree. Calls of active or inactive are those of the source. Cut-off read from the data, not from the text of the source: active = growth inhibition above about 70%; inactive = the rest.

Experiment [1] can be described thus: NCI Yeast Anticancer Drug Screen. Data for the rad50 strain (AID 155).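 Note: 0% = growth of vehicle-only cultures of the same strain.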 The note with it: S. cerevisiae rad50 strain growth inhibition, stronger effect = higher value. The method, boiled down: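 Vehicle-treated cultures provide the reference for the growth inhibition reported for compound-exposed, repair-deficient yeast.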
The nature of experiment [2]: NCI Yeast Anticancer Drug Screen. Data for the mec2-1 strain (AID 157). The note with it: S. cerevisiae mec2-1 strain, stronger effect = higher value. The method, boiled down:
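Using mec2-1 yeast: add compound, measure growth, express inhibition versus vehicle-treated cultures.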

The nature of experiment [3]: NCI Yeast Anticancer Drug Screen. Data for the sgs1 mgt1 strain (AID 161).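 Note: 0% = growth of cultures given vehicle only.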 The note with it: S. cerevisiae sgs1 mgt1 strain, stronger effect = higher value. The method, boiled down:
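Percent growth inhibition was derived by comparing compound-exposed mutant yeast with vehicle-exposed cultures. The strain carries alterations in DNA damage repair.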

Experiment [4] in a line: NCI Yeast Anticancer Drug Screen. Data for the cln2 rad14 strain (AID 165).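 Note: 0% = growth equal to vehicle treated cultures.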 The note with it: S. cerevisiae cln2 rad14 strain, stronger effect = higher value. The method, boiled down:
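Yeast strain cln2 rad14, bearing defects in cell cycle control and DNA repair, serves as the test system; values reflect growth inhibition compared with vehicle.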

The nature of experiment [5]: NCI Yeast Anticancer Drug Screen. Data for the bub3 strain (AID 167). The note with it: S. cerevisiae bub3 mutant strain, stronger effect = higher value. The method, boiled down: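 Mutant yeast screening strain plus compound; vehicle-treated cultures serve as the 0% inhibition reference.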
Experiment [6] is described as follows: NCI Yeast Anticancer Drug Screen. Data for the mlh1 rad18 strain (AID 175). Particulars: S. cerevisiae mlh1 rad18 strain growth inhibition, stronger effect = higher value. The method, boiled down:
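Steps: expose repair-defective yeast to compound; measure growth; express inhibition against vehicle-treated controls.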

[7] abbreviates: at 5.0 µM (retest, dose inferred, filed as 0.5).
[8] abbreviates: at 50.0 µM (retest, dose inferred, filed as 5.0).

Consider `O=C1OC(CN2CCOCC2)CN1/N=C/c1ccc([N+](=O)[O-])o1` (centres undefined), for which the growth inhibition was 6% (inactive) in experiment [1] (setting [7]); 50% (inactive) in experiment [1] (setting [8]); 65.8% (inactive) and -2.7% (inactive) in experiment [1] (at 50.0 µM); 8% (inactive) in experiment [2] (setting [7]); 41% (inactive) in experiment [2] (setting [8]); 26.6% (inactive) and 14.2% (inactive) in experiment [2] (at 50.0 µM). The growth inhibition in experiment [3] (setting [7]) was 18% (inactive); in experiment [3] (setting [8]), 80% (active); in experiment [3] (at 50.0 µM) it was 86% (active) and 69.8% (inactive); in experiment [4] (setting [7]) it was 1% (inactive); in experiment [4] (setting [8]) it was 51% (inactive); in experiment [4] (at 50.0 µM) it was 38.3% (inactive) and -8.55% (inactive). The growth inhibition in experiment [5] (setting [7]) is -4% (inactive); in experiment [5] (setting [8]) it was 9% (inactive); in experiment [5] (at 50.0 µM) it was 36.6% (inactive) and 0.1% (inactive); in experiment [6] (setting [7]) it was 13% (inactive); in experiment [6] (setting [8]), 76% (active); in experiment [6] (at 50.0 µM), 75.7% (active) and 34.3% (inactive).

For the compound `c1ccc(-c2cnc(-c3ccc(-c4ncc(-c5ccccc5)o4)cc3)o2)cc1`, the growth inhibition was -13% (inactive) in experiment [1] (setting [7]); -8% (inactive) in experiment [1] (setting [8]); -8.4% (inactive) in experiment [1] (at 50.0 µM); -6% (inactive) in experiment [2] (setting [7]); -17% (inactive) in experiment [2] (setting [8]); -27.4% (inactive) in experiment [2] (at 50.0 µM). Also, the growth inhibition in experiment [3] (setting [7]) was -23% (inactive); in experiment [3] (setting [8]), -11% (inactive); in experiment [3] (at 50.0 µM) it was -47.8% (inactive); in experiment [4] (setting [7]), -11% (inactive); in experiment [4] (setting [8]), -10% (inactive); in experiment [4] (at 50.0 µM) it was 91% (active). Also, the growth inhibition was 0% (inactive) in experiment [5] (setting [7]); 5% (inactive) in experiment [5] (setting [8]); -32.6% (inactive) in experiment [5] (at 50.0 µM); 5% (inactive) in experiment [6] (setting [7]); -10% (inactive) in experiment [6] (setting [8]); -20.6% (inactive) in experiment [6] (at 50.0 µM).

In the case of `Cc1c(-c2ccccc2)ccnc1/C=N/NC(N)=S`, the growth inhibition in experiment [1] (setting [7]) is 29% (inactive); in experiment [1] (setting [8]) it was 42% (inactive); in experiment [1] (at 50.0 µM) it was 48.1% (inactive); in experiment [2] (setting [7]), 9% (inactive); in experiment [2] (setting [8]) it was 53% (inactive); in experiment [2] (at 50.0 µM) it was 79% (active). Also, the growth inhibition in experiment [3] (setting [7]) is 43% (inactive); in experiment [3] (setting [8]) it was 58% (inactive); in experiment [3] (at 50.0 µM), 65.7% (inactive); in experiment [4] (setting [7]) it was 39% (inactive); in experiment [4] (setting [8]), 39% (inactive); in experiment [4] (at 50.0 µM), 54.4% (inactive). In addition, the growth inhibition in experiment [5] (setting [7]) is 49% (inactive); in experiment [5] (setting [8]) it was 45% (inactive); in experiment [5] (at 50.0 µM) it was 80.7% (active); in experiment [6] (setting [7]), 18% (inactive); in experiment [6] (setting [8]), 36% (inactive); in experiment [6] (at 50.0 µM), 82% (active).

Consider `O=[N+]([O-])c1ccc(N/N=C/CC(O)(C(F)(F)F)C(F)(F)F)c([N+](=O)[O-])c1`, for which the growth inhibition in experiment [1] (setting [7]) is 0% (inactive); in experiment [1] (setting [8]), 98% (active); in experiment [1] (at 50.0 µM), 88.6% (active); in experiment [2] (setting [7]) it was -1% (inactive); in experiment [2] (setting [8]) it was 98% (active); in experiment [2] (at 50.0 µM) it was 91.5% (active). The growth inhibition in experiment [3] (setting [7]) is -1% (inactive); in experiment [3] (setting [8]), 97% (active); in experiment [3] (at 50.0 µM), 91.8% (active); in experiment [4] (setting [7]), 25% (inactive); in experiment [4] (setting [8]), 98% (active); in experiment [4] (at 50.0 µM), 88% (active). Moreover, the growth inhibition in experiment [5] (setting [7]) was 13% (inactive); in experiment [5] (setting [8]), 98% (active); in experiment [5] (at 50.0 µM), 86.4% (active); in experiment [6] (setting [7]), 3% (inactive); in experiment [6] (setting [8]) it was 98% (active); in experiment [6] (at 50.0 µM), 89.9% (active).

Take `Clc1nc2nc(Cl)c(Cl)n2nc1Cl`: the growth inhibition is -4% (inactive) in experiment [1] (setting [7]); -5% (inactive) in experiment [1] (setting [8]); 98.5% (active) in experiment [1] (at 50.0 µM); -3% (inactive) in experiment [2] (setting [7]); -7% (inactive) in experiment [2] (setting [8]); 99.7% (active) in experiment [2] (at 50.0 µM). For the same compound, the growth inhibition was -2% (inactive) in experiment [3] (setting [7]); -11% (inactive) in experiment [3] (setting [8]); 99.5% (active) in experiment [3] (at 50.0 µM); 4% (inactive) in experiment [4] (setting [7]); -1% (inactive) in experiment [4] (setting [8]); 98.8% (active) in experiment [4] (at 50.0 µM). Also, the growth inhibition in experiment [5] (setting [7]) was -5% (inactive); in experiment [5] (setting [8]) it was -8% (inactive); in experiment [5] (at 50.0 µM), 99.3% (active); in experiment [6] (setting [7]), -8% (inactive); in experiment [6] (setting [8]) it was -4% (inactive); in experiment [6] (at 50.0 µM), 99.5% (active).

For `O=C1c2ccccc2C(=O)c2c(O)c(O)cc(O)c21`, the growth inhibition in experiment [1] (setting [7]) was 97% (active); in experiment [1] (setting [8]) it was 97% (active); in experiment [1] (at 50.0 µM) it was 88.5% (active) and 11.4% (inactive); in experiment [2] (setting [7]), 99% (active); in experiment [2] (setting [8]) it was 98% (active); in experiment [2] (at 50.0 µM), 86.2% (active) and -3.5% (inactive). In addition, the growth inhibition is 98% (active) in experiment [3] (setting [7]); 97% (active) in experiment [3] (setting [8]); 86% (active) and 14.2% (inactive) in experiment [3] (at 50.0 µM); 59% (inactive) in experiment [4] (setting [7]); 95% (active) in experiment [4] (setting [8]); 72.4% (active) and 9.2% (inactive) in experiment [4] (at 50.0 µM). In addition, the growth inhibition in experiment [5] (setting [7]) is 98% (active); in experiment [5] (setting [8]) it was 97% (active); in experiment [5] (at 50.0 µM), 86.1% (active) and -9.1% (inactive); in experiment [6] (setting [7]), 99% (active); in experiment [6] (setting [8]) it was 97% (active); in experiment [6] (at 50.0 µM), 85.5% (active) and 25% (inactive).

For `CCCCCCCN`, the growth inhibition in experiment [1] (setting [7]) was 1% (inactive); in experiment [1] (setting [8]) it was 89% (active); in experiment [1] (at 50.0 µM), 50% (inactive); in experiment [2] (setting [7]) it was -9% (inactive); in experiment [2] (setting [8]) it was 85% (active); in experiment [2] (at 50.0 µM), 20.9% (inactive). Also, the growth inhibition in experiment [3] (setting [7]) is -2% (inactive); in experiment [3] (setting [8]), 91% (active); in experiment [3] (at 50.0 µM) it was 19.9% (inactive); in experiment [4] (setting [7]), -5% (inactive); in experiment [4] (setting [8]), 52% (inactive); in experiment [4] (at 50.0 µM) it was 33.7% (inactive). Further, the growth inhibition in experiment [5] (setting [7]) is -2% (inactive); in experiment [5] (setting [8]), 86% (active); in experiment [5] (at 50.0 µM) it was 12.1% (inactive); in experiment [6] (setting [7]), -5% (inactive); in experiment [6] (setting [8]), 88% (active); in experiment [6] (at 50.0 µM), 48.1% (inactive).

Take `CC(C)Oc1ccc(Nc2ccccc2)cc1`: the growth inhibition is -2% (inactive) in experiment [1] (setting [7]); 61% (inactive) in experiment [1] (setting [8]); -1.65% (inactive) and 37% (inactive) in experiment [1] (at 50.0 µM); -9% (inactive) in experiment [2] (setting [7]); 15% (inactive) in experiment [2] (setting [8]); -2.9% (inactive) and 50.2% (inactive) in experiment [2] (at 50.0 µM). For the same compound, the growth inhibition in experiment [3] (setting [7]) was -1% (inactive); in experiment [3] (setting [8]), 43% (inactive); in experiment [3] (at 50.0 µM), -8.3% (inactive) and 56.8% (inactive); in experiment [4] (setting [7]), 0% (inactive); in experiment [4] (setting [8]) it was -18% (inactive); in experiment [4] (at 50.0 µM), -21.6% (inactive) and 36.1% (inactive). Further, the growth inhibition in experiment [5] (setting [7]) is 42% (inactive); in experiment [5] (setting [8]) it was 62% (inactive); in experiment [5] (at 50.0 µM), -16.4% (inactive) and 33.5% (inactive); in experiment [6] (setting [7]), -4% (inactive); in experiment [6] (setting [8]), 20% (inactive); in experiment [6] (at 50.0 µM), -9.65% (inactive) and 40.1% (inactive).
